# Measurements taken from PubChem BioAssay (NCATS).
# Inconclusive results are not listed. Entries that show only a call come without a potency. Calls of active or inactive are those of the source. Unless noted, the call rests on the fitted dose curve.
# What was measured:
# [1] = Natriuretic polypeptide receptor (hNpr1) antagonism - Pilot counterscreen GloSensor control cell line (AID 1347045); further: series mostly up to about 38 µM
# Procedure, shortened: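 HEK293 cGMP-sensor cells; 2% GloSensor reagent 2 h RT; LOPAC compounds in 1:5 titrations 30-50 min; 50 uM SNP 20 min; luminescence pre-read and post-read.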
# [2] = molecular target: Atrial natriuretic peptide receptor 1 (Homo sapiens) (UniProt P16066); assay: Natriuretic polypeptide receptor (hNpr1) antagonism - Pilot screen (AID 1347049);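 further: HEK293 cells with hNpr1 and GloSensor cGMP luciferase stimulated by 0.1 nM hNppA; agonist-evoked cGMP luminescence read 20 min after hNppA addition; series mostly up to about 58 µM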
# Procedure, shortened: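 Cells expressing receptor plus cGMP biosensor are seeded and incubated overnight at 37C, then loaded with GloSensor reagent (2% final) at room temperature for 2 h. Library compounds go on for 30 min. A pre-read precedes agonist (hNppA, 0.1 nM final) and a 20-min readout.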
# [3] = molecular target: Atrial natriuretic peptide receptor 2 (Homo sapiens) (UniProt P20594); assay: Natriuretic polypeptide receptor (hNpr2) antagonism - Pilot subtype selectivity assay (AID 1347050); further: potency means the concentration at half of the fitted maximal effect
# Procedure, shortened: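 Read-out: GloSensor luminescence (CCD imager), baseline vs post-stimulation. HEK293 cells expressing hNpr2; compounds pre-incubated 30-50 min at ambient temperature; hNppC 1 nM final, 20 min.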
# [4] = NS1 protein of Zika virus - qHTS assay to identify small molecule inhibitors in human HEK 293 cells (AID 1347053; active means well fitted curve in the direction sought with a large enough effect; an effect the other way counts as inactive or inconclusive; further: series mostly up to about 46 µM; nearly all actives have a fitted effect of over 55% in size)
# Procedure, shortened: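 Readout was TR-FRET using paired anti-NS1 antibodies after 24 h infection of HEK 293 cells with ZIKV MR766 (MOI = 0.5). Compound preceded virus by 1 h; reduced signal reflects lower NS1 expression.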
# [5] = molecular target: T1, Tyrosine-protein phosphatase non-receptor type substrate 1 (Homo sapiens) + Leukocyte surface antigen CD47 (Homo sapiens) (UniProt P78324+Q08722); assay: CD47-SIRPalpha protein protein interaction - LANCE assay qHTS validation (AID 1347057; active means well fitted curve in the direction sought with a large enough effect in the signal ratio, with a control signal flat, not every such curve was filed as active; the % refers to the signal ratio; further: potency means the concentration at half of the fitted maximal effect)
# Procedure, shortened: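 Inhibition of soluble CD47/SIRPalpha ectodomain association by titrated compounds, measured as 665/615 nm time-resolved FRET ratio after sequential 30 min room-temperature incubations.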
# [6] = molecular target: T1, Tyrosine-protein phosphatase non-receptor type substrate 1 (Homo sapiens) + Leukocyte surface antigen CD47 (Homo sapiens); assay: CD47-SIRPalpha protein protein interaction - Alpha assay qHTS validation (AID 1347059; active means well fitted curve in the direction sought with a large enough effect; an effect the other way counts as inactive or inconclusive;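 further: bead proximity luminescence from CD47 binding SIRPalpha after compound preincubation with SIRPalpha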)
# Procedure, shortened: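 In PBS (pH 7.4) with 0.05% IGEPAL CA-630, compound is preincubated with biotin-Avi-SIRPalpha ectodomain before His-CD47 ectodomain and affinity beads are added. Light-protected room-temperature incubations; AlphaScreen readout.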
# [7] = molecular target: Parathyroid hormone/parathyroid hormone-related peptide receptor (Homo sapiens) (UniProt Q03431); assay: qHTS for PTHR1 Agonists: Optimization Screen against the NCGC LOPAC library (AID 1347079; active means well fitted curve in the direction sought with a large enough effect; an effect the other way counts as inactive or inconclusive;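 further: GloSensor cAMP luminescence in HEK-293 GP2 cells expressing human PTHR1 with IBMX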; further: potency means the concentration at half of the fitted maximal effect)
# Procedure, shortened: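 Signal increase flags agonism. GP2 cells, derived from HEK-293, express human PTHR1 and a GloSensor cAMP construct.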
# [8] = qHTS for Inhibitors of the Functional Ribonucleoprotein Complex (vRNP) of Lassa (LASV) Arenavirus: LASV Primary Screen - GLuc reporter signal (AID 1347082; calls by dose curve; tested in HEK293 reporter line; further: series mostly up to about 57 µM; nearly all actives have a fitted effect of over 60% in size)
# [9] = qHTS for Inhibitors of the Functional Ribonucleoprotein Complex (vRNP) of Lassa (LASV) Arenavirus: Viability assay - alamar blue signal for LASV Primary Screen (AID 1347083; calls by dose curve; tested in HEK293 reporter line; further: series mostly up to about 57 µM; nearly all actives have a fitted effect of over 80% in size)
# [10] = qHTS for Inhibitors of the Functional Ribonucleoprotein Complex (vRNP) of Lymphocytic Choriomeningitis Arenaviruses (LCMV): Viability assay - alamar blue signal for LCMV Primary Screen (AID 1347085; calls by dose curve; tested in HEK293 reporter line; further: series mostly up to about 57 µM; nearly all actives have a fitted effect of over 80% in size)
# [11] = molecular target: Nucleoprotein (Lymphocytic choriomeningitis virus (strain Armstrong)) (UniProt P09992); assay: qHTS for Inhibitors of the Functional Ribonucleoprotein Complex (vRNP) of Lymphocytic Choriomeningitis Arenaviruses (LCMV): LCMV Primary Screen - GLuc reporter signal (AID 1347086); further: series mostly up to about 57 µM; nearly all actives have a fitted effect of over 70% in size
# [12] = molecular target: T1, Tyrosine-protein phosphatase non-receptor type substrate 1 (Homo sapiens) + Leukocyte surface antigen CD47 (Homo sapiens); assay: CD47-SIRPalpha protein protein interaction - HTRF assay qHTS validation (AID 1347058; active means well fitted curve in the direction sought with a large enough effect in the signal ratio, not every such curve was filed as active; the % refers to the signal ratio; further: series mostly up to about 38 µM)
# Procedure, shortened: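 Soluble extracellular domains (6His-CD47, Avi-tag-biotinylated SIRPalpha) in PBS pH 7.4 with 0.05% IGEPAL CA-630. Compounds were preincubated 30 min at RT with CD47 and anti-His-Eu, then SIRPalpha and SAV-XL665 were added. TR-FRET 665/615 ratio.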
# Nucleoprotein (Lymphocytic choriomeningitis virus (strain Armstrong)), sequence (P09992 whole entry, looked up): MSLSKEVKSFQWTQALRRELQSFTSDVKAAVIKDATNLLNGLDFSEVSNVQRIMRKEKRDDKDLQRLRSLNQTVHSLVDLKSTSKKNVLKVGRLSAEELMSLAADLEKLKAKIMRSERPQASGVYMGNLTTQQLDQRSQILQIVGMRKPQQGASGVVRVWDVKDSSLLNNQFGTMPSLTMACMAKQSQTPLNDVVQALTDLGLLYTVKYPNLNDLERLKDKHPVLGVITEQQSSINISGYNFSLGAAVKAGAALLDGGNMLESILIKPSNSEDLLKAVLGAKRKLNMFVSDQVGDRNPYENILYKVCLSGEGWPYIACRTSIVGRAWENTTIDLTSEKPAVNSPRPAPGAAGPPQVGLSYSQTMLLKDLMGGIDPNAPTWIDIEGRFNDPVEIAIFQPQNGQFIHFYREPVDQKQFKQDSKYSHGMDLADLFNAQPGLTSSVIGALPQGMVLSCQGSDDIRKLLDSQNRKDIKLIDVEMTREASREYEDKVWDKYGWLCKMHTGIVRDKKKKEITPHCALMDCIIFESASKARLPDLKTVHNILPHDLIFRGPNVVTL
# Atrial natriuretic peptide receptor 1 (Homo sapiens), sequence (P16066 whole entry, looked up): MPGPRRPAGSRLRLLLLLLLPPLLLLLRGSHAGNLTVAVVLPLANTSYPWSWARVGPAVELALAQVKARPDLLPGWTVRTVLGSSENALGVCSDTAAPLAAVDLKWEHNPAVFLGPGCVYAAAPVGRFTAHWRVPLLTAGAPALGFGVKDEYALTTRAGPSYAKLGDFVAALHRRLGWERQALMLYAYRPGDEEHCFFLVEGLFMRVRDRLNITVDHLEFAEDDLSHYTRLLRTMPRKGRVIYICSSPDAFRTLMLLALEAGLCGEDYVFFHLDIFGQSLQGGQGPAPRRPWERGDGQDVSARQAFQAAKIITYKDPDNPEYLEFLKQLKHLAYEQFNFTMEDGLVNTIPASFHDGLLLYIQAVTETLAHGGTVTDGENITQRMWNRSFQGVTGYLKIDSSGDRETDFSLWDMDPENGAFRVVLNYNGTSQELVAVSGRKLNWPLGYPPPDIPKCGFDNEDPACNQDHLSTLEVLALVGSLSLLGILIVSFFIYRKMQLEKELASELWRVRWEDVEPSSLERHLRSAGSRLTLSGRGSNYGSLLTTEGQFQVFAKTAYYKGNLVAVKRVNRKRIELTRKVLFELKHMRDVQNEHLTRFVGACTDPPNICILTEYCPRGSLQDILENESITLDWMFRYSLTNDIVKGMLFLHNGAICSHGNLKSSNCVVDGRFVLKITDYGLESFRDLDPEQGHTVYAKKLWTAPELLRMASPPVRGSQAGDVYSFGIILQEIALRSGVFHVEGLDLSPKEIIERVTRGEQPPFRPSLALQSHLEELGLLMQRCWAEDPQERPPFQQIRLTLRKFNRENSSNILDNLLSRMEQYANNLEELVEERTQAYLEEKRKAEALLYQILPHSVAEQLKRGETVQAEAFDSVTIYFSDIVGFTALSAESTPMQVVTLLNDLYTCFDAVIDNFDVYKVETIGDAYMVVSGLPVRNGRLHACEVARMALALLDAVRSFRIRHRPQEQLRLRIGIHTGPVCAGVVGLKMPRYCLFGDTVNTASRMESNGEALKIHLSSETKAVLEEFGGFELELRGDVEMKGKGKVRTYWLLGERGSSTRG
# T1 sequence (P78324 whole entry, looked up, the tested form may be a part): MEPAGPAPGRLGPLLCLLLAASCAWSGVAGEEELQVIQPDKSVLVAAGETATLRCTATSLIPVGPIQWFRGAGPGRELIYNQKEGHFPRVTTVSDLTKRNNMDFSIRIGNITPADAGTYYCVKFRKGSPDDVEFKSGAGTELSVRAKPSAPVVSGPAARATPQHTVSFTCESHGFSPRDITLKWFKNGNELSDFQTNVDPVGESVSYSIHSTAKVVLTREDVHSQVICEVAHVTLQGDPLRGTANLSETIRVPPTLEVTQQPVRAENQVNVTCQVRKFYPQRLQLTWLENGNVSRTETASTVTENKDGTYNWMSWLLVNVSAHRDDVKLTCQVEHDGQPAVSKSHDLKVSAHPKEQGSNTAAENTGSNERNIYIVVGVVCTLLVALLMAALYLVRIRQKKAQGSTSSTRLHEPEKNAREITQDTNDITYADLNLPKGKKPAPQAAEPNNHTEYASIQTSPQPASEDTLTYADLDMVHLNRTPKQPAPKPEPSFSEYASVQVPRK
# T1 sequence (Q08722 whole entry, looked up, the tested form may be a part): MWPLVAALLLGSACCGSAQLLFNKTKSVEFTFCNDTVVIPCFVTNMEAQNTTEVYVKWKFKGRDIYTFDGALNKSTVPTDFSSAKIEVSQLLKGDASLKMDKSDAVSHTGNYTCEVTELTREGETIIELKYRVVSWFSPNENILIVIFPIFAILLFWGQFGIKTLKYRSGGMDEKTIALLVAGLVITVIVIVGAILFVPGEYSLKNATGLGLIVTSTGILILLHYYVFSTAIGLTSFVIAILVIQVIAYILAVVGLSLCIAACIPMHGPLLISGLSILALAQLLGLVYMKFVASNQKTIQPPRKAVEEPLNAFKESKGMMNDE
# Parathyroid hormone/parathyroid hormone-related peptide receptor (Homo sapiens), sequence (Q03431 whole entry, looked up): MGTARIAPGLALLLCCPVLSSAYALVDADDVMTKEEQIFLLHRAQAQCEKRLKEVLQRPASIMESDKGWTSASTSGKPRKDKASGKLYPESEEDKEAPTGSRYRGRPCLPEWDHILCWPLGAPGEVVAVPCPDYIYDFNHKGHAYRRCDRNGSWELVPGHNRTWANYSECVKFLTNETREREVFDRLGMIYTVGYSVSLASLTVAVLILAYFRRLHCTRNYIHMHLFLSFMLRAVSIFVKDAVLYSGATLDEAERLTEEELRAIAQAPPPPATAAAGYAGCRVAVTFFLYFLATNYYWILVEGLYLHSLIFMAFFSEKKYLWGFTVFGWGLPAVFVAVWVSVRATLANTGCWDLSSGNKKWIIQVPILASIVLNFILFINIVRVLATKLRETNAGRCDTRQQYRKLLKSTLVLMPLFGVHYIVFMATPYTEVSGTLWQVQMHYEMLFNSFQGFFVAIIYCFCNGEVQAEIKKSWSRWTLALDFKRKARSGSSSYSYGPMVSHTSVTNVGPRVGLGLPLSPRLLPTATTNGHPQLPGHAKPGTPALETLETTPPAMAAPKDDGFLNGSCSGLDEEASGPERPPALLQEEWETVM
# Atrial natriuretic peptide receptor 2 (Homo sapiens), sequence (P20594 whole entry, looked up): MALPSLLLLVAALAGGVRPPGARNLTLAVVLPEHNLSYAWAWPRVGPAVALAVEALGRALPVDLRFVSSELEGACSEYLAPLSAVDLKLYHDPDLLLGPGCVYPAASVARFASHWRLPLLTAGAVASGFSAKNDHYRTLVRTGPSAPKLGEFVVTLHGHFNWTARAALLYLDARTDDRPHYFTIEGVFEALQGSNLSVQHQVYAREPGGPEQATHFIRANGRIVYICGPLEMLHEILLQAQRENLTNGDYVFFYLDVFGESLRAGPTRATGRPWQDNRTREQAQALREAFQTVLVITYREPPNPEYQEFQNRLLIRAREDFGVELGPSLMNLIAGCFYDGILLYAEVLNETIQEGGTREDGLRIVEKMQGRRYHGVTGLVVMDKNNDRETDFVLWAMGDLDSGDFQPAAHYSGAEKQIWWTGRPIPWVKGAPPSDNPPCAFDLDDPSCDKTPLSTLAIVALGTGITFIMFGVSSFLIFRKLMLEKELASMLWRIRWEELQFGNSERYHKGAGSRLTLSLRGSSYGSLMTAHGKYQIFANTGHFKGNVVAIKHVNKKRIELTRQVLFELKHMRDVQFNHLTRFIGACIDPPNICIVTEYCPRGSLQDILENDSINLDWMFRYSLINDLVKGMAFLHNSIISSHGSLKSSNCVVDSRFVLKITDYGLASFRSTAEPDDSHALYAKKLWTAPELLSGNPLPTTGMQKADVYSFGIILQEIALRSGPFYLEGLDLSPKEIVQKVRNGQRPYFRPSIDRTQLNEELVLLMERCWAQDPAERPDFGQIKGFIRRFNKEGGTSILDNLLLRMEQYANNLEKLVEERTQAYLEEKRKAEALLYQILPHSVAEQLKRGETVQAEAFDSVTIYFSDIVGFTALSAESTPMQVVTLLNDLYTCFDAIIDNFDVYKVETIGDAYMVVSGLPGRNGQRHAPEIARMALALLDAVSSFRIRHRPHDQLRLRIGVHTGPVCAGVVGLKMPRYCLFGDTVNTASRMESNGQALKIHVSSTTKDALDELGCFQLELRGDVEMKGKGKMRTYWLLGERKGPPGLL
Compound,Potency [1],Potency [2],Potency [3],outcome [4],Potency [5],Potency [6],Potency [7],Potency [8],Potency [9],Potency [10],Potency [11],outcome [12]
CC(N)[C@H](O)c1ccc(O)c(O)c1 (some centres undefined),inactive,inactive,inactive,inactive,inactive,inactive,inactive,inactive,inactive,inactive,inactive,–
CCN(CCCl)Cc1ccccc1Br,inactive,inactive,inactive,–,–,–,inactive,inactive,inactive,inactive,inactive,–
CCCn1c(=O)c2[nH]c(C3CCCC3)nc2n(CCCOC(=O)c2ccc(S(=O)(=O)F)cc2)c1=O,inactive,–,inactive,inactive,inactive,inactive,inactive,inactive,inactive,inactive,inactive,–
C[N+](C)(C)CC#CCN1CCCC1=O,inactive,inactive,inactive,inactive,–,–,inactive,inactive,inactive,inactive,inactive,–
O=[N+]([O-])c1cc(O)c(O)c([N+](=O)[O-])c1,inactive,inactive,inactive,inactive,inactive,–,inactive,inactive,inactive,inactive,inactive,–
CC(=O)NBr,inactive,inactive,inactive,inactive,inactive,–,inactive,inactive,inactive,inactive,inactive,–
O=C1C=CC(=O)C=C1,–,inactive,inactive,inactive,inactive,inactive,inactive,–,inactive,inactive,–,inactive
CCCN(CCC)[C@H]1CCc2c(F)ccc(O)c2C1,–,inactive,inactive,inactive,inactive,–,inactive,inactive,inactive,inactive,inactive,–
CCCCCCCCCCCCCC(=O)O[C@@H]1[C@@H](C)[C@@]2(O)[C@@H](C=C(CO)C[C@@]3(O)C(=O)C(C)=C[C@@H]23)C2C(C)(C)[C@@]21OC(C)=O (some centres undefined),inactive,–,0.0066 µM (active),–,inactive,–,inactive,inactive,inactive,inactive,inactive,inactive
CN1CC[C@@]2(C)c3cc(O)ccc3N(C)C12 (some centres undefined),–,inactive,inactive,inactive,inactive,inactive,inactive,inactive,inactive,inactive,inactive,–
NNC(N)=O,–,inactive,inactive,inactive,inactive,–,inactive,inactive,inactive,inactive,inactive,inactive
N[C@@H](Cn1oc(=O)[nH]c1=O)C(=O)O,–,inactive,inactive,inactive,inactive,inactive,inactive,inactive,inactive,inactive,inactive,–
NCC(CP(=O)(O)O)c1ccc(Cl)cc1 (centres undefined),–,inactive,inactive,inactive,inactive,inactive,18.9 µM (active),inactive,inactive,inactive,inactive,–
NCCc1c[nH]c2ccc(C(N)=O)cc12,–,inactive,inactive,inactive,inactive,inactive,inactive,inactive,inactive,inactive,inactive,–
C[N+]1(C)CCN(c2ccccc2)CC1,–,inactive,inactive,inactive,–,–,inactive,inactive,inactive,inactive,inactive,inactive
CN(N=O)c1ccc(O)c(O)c1,–,inactive,inactive,inactive,18.5 µM (active),–,inactive,inactive,inactive,inactive,inactive,–
N#CCCN,–,inactive,inactive,inactive,inactive,inactive,inactive,inactive,inactive,inactive,inactive,inactive
CN(C(=O)Cc1ccc(Cl)c(Cl)c1)C(CN1CCCC1)c1cccc(OCC(=O)O)c1 (centres undefined),–,inactive,inactive,inactive,inactive,inactive,inactive,inactive,inactive,inactive,inactive,–
Cc1o[nH]c(=O)c1CC(N)C(=O)O (centres undefined),–,inactive,inactive,inactive,inactive,–,inactive,inactive,inactive,inactive,inactive,inactive
CN1CC[C@@]2(C)c3cc(OC(=O)Nc4ccccc4)ccc3N(C)[C@@H]12,–,inactive,inactive,inactive,inactive,inactive,inactive,inactive,inactive,inactive,inactive,–
C=CCN1CCC23c4c5ccc(O)c4O[C@H]2C(=O)CC[C@@]3(O)C1C5 (some centres undefined),–,inactive,inactive,inactive,inactive,inactive,inactive,inactive,inactive,inactive,inactive,–
NCC(O)c1cc(O)c(O)cc1F (centres undefined),–,inactive,inactive,inactive,inactive,inactive,inactive,inactive,inactive,inactive,inactive,–
NC(=O)c1ccc(OCC(O)CN2CC=C(c3ccc(F)cc3)CC2)cc1 (centres undefined),–,inactive,inactive,inactive,inactive,–,inactive,inactive,inactive,inactive,inactive,inactive
